According to the supplement of paper PMC10849652:
Targets with a hit are over-represented here; the source holds about 7,900 in all. About 0.6% of all pairs of compound and target were hits. Unmarked numbers belong to inactive results.

Columns and labels:
Experiment in all cases: log2 fold change, soluble protein after heating vs DMSO (PISA); higher = thermal stabilisation; K562 cells, 10 uM, 30 min; active = over 0.2 and 3.5 SD of the protein, either way, in both replicates (recomputed)
bafetinib = compound: Cc1ccc(NC(=O)c2ccc(CN3CC[C@H](N(C)C)C3)c(C(F)(F)F)c2)cc1Nc1nccc(-c2cncnc2)n1 [bafetinib]
In short: (§1)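 For each measurement, 10 μM compound was applied for 30 min to K562 cells at 2×10^6 cells/mL. Aliquots were heated for 3 min across 48°C-58°C, pooled, and extracted in PBS with 0.5% NP-40 at 4°C; the supernatant after 21,000xg for 90 min was soluble protein. This was quantified by TMTpro 16plex LC-MS/MS with channel sums equalised, and thermal stability was reported relative to control samples from duplicates, on a log2 fold-change scale.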

[1] = compound: Cc1cccc(CC(=O)N2CCc3c2ccc(-c2cn(C)c4ncnc(N)c24)c3F)n1
In short: as §1

nilotinib = compound: Cc1cn(-c2cc(NC(=O)c3ccc(C)c(Nc4nccc(-c5cccnc5)n4)c3)cc(C(F)(F)F)c2)cn1 [nilotinib]
In short: as §1

[2] = compound: Cc1nc(Nc2n[nH]c3c2CN(C(=O)N[C@H](CN(C)C)c2ccccc2)C3(C)C)c2sccc2n1
In short: as §1

dasatinib = compound: Cc1nc(Nc2ncc(C(=O)Nc3c(C)cccc3Cl)s2)cc(N2CCN(CCO)CC2)n1 [dasatinib]
In short: as §1

[3] = compound: Cc1ncc(-c2ccnc(Nc3ccc(S(C)(=O)=O)cc3)n2)n1C(C)C
In short: as §1

[4] = compound: Cn1cc(-c2ccc3c(c2)CCN3C(=O)Cc2cccc(C(F)(F)F)c2)c2c(N)ncnc21
In short: as §1

[5] = compound: Cn1cc(-c2ccc3nnc(C(F)(F)c4ccc5ncccc5c4)n3n2)cn1
In short: as §1

tipifarnib = compound: Cn1cncc1[C@@](N)(c1ccc(Cl)cc1)c1ccc2c(c1)c(-c1cccc(Cl)c1)cc(=O)n2C [tipifarnib]
In short: as §1

mubritinib = compound: FC(F)(F)c1ccc(/C=C/c2nc(COc3ccc(CCCCn4ccnn4)cc3)co2)cc1 [mubritinib]
In short: as §1

[6] = compound: NC(=O)Nc1cc(-c2cccc(F)c2)sc1C(=O)N[C@H]1CCCNC1
In short: as §1

[7] = compound: NC(=O)c1cnc(N[C@@H]2CCCC[C@@H]2N)nc1Nc1cccc(-n2nccn2)c1
In short: as §1

[8] = compound: NC1(c2ccc(-c3nc4ccn5c(=O)[nH]nc5c4cc3-c3ccccc3)cc2)CCC1
In short: as §1

[9] = compound: NCC(=O)Nc1ccc(-n2nc(C(F)(F)F)cc2-c2ccc3c(ccc4ccccc43)c2)cc1
In short: as §1

entinostat = compound: Nc1ccccc1NC(=O)c1ccc(CNC(=O)OCc2cccnc2)cc1 [entinostat]
In short: as §1

vorinostat = compound: O=C(CCCCCCC(=O)Nc1ccccc1)NO [vorinostat]
In short: as §1

citarinostat = compound: O=C(CCCCCCNC(=O)c1cnc(N(c2ccccc2)c2ccccc2Cl)nc1)NO [citarinostat]
In short: as §1

silmitasertib = compound: O=C(O)c1ccc2c(c1)nc(Nc1cccc(Cl)c1)c1ccncc12 [silmitasertib]
In short: as §1

[10] = compound: O=C1NC(=O)C(c2cnc3ccccn23)=C1c1cn2c3c(cc(F)cc13)CN(C(=O)N1CCCCC1)CC2
In short: as §1

[11] = compound: c1cc(OCCN2CCCCC2)cc(-c2n[nH]c3ccc(-c4nnc[nH]4)cc23)c1
In short: as §1

Chain of UniProt P06400 (P06400 whole entry, looked up): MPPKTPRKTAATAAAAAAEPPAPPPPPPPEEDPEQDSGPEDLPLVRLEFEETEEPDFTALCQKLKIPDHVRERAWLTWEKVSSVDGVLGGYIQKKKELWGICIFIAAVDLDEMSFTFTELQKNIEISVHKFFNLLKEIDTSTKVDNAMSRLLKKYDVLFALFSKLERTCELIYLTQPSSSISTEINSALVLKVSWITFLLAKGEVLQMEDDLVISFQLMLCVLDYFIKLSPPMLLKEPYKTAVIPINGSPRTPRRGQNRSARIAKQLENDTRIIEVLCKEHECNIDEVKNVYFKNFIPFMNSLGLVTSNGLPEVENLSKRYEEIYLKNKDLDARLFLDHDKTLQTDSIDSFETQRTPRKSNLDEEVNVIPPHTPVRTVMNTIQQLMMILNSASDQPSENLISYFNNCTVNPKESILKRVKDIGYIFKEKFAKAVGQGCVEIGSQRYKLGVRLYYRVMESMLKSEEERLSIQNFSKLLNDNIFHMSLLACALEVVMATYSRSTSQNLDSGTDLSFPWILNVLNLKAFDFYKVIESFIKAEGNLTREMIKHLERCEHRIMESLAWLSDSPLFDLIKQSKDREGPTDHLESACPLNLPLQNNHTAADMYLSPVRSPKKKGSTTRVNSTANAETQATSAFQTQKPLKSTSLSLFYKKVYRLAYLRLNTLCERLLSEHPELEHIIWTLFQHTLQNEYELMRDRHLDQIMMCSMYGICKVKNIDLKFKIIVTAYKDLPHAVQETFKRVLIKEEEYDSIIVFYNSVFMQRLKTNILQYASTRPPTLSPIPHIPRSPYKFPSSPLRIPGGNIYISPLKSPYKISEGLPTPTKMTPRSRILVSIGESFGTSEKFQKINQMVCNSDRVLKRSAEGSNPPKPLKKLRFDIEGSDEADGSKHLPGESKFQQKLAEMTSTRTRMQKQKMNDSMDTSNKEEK
Chain of UniProt P63208 (P63208 whole entry, looked up): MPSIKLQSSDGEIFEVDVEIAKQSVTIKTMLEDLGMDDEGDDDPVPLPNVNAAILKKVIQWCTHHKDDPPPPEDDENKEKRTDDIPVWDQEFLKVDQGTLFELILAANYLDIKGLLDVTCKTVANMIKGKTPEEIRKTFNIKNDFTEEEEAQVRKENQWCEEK
Chain of UniProt P51151 (P51151 whole entry, looked up): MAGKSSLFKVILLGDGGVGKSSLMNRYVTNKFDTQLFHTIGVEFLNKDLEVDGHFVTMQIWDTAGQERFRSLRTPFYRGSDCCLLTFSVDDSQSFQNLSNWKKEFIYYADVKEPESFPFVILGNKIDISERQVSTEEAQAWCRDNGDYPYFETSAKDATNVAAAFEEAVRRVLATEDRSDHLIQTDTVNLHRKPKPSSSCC
Chain of UniProt Q96DX4 (Q96DX4 whole entry, looked up): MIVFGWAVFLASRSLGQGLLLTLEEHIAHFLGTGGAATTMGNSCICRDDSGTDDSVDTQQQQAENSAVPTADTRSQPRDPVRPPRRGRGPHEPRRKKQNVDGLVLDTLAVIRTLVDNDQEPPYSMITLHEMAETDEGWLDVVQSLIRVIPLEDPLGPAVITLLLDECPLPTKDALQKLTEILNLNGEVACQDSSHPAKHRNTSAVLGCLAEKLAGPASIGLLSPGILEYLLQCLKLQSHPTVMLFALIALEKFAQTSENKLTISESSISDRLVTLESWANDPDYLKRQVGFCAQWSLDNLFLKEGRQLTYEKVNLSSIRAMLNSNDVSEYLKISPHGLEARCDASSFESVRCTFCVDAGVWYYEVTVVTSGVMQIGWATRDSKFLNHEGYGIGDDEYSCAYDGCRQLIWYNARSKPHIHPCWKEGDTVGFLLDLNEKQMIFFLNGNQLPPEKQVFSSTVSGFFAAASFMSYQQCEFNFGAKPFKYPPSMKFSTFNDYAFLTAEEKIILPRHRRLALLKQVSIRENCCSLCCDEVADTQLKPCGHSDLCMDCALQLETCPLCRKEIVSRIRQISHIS
Chain of UniProt P62070 (P62070 whole entry, looked up): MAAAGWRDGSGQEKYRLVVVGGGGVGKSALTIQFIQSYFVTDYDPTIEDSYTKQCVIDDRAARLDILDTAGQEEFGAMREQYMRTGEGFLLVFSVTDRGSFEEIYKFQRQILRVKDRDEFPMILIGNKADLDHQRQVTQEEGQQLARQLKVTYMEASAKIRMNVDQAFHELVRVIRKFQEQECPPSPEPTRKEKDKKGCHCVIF
Chain of UniProt Q9HB90 (Q9HB90 whole entry, looked up): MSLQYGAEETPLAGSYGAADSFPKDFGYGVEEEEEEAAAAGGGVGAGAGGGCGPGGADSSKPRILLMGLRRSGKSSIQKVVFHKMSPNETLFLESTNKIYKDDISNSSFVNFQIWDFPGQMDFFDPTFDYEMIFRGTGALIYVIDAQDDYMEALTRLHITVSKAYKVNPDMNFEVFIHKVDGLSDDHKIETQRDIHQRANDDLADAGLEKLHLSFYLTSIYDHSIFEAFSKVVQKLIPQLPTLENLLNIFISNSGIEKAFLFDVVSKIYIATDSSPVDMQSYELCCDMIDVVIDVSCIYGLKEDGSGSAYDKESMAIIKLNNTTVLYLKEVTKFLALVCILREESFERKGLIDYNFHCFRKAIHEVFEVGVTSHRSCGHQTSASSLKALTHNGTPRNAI
Chain of UniProt Q99643 (Q99643 whole entry, looked up): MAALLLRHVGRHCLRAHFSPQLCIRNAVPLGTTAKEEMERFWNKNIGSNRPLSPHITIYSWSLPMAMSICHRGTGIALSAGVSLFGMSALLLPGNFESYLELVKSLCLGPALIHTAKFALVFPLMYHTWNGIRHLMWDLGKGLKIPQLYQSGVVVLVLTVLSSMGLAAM
Chain of UniProt Q96I25 (Q96I25 whole entry, looked up): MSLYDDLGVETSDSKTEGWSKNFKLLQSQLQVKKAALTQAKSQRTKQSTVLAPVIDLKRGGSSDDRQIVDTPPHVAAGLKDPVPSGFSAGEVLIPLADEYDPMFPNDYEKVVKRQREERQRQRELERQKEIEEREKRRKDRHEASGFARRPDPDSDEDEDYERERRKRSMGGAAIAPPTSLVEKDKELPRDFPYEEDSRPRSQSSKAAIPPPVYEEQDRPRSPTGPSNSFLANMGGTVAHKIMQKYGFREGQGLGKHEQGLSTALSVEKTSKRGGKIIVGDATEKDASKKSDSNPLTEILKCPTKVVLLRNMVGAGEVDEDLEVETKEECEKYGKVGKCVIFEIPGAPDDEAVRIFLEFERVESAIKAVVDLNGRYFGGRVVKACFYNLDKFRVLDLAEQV
Chain of UniProt P35244 (P35244 whole entry, looked up): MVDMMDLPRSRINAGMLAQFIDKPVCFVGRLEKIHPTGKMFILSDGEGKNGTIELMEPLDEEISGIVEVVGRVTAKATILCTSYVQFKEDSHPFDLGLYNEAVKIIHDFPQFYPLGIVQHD
Chain of UniProt Q9NSI8 (Q9NSI8 whole entry, looked up): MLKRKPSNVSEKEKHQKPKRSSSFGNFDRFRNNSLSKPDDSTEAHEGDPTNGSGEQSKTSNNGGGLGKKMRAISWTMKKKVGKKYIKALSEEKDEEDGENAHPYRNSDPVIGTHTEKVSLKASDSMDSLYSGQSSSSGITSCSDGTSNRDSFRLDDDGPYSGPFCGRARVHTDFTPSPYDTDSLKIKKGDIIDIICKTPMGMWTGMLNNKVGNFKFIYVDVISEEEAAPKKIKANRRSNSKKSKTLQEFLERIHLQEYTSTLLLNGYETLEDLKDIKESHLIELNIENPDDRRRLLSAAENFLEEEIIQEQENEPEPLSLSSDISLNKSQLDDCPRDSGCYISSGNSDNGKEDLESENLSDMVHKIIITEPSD
Chain of UniProt Q5JTH9 (Q5JTH9 whole entry, looked up): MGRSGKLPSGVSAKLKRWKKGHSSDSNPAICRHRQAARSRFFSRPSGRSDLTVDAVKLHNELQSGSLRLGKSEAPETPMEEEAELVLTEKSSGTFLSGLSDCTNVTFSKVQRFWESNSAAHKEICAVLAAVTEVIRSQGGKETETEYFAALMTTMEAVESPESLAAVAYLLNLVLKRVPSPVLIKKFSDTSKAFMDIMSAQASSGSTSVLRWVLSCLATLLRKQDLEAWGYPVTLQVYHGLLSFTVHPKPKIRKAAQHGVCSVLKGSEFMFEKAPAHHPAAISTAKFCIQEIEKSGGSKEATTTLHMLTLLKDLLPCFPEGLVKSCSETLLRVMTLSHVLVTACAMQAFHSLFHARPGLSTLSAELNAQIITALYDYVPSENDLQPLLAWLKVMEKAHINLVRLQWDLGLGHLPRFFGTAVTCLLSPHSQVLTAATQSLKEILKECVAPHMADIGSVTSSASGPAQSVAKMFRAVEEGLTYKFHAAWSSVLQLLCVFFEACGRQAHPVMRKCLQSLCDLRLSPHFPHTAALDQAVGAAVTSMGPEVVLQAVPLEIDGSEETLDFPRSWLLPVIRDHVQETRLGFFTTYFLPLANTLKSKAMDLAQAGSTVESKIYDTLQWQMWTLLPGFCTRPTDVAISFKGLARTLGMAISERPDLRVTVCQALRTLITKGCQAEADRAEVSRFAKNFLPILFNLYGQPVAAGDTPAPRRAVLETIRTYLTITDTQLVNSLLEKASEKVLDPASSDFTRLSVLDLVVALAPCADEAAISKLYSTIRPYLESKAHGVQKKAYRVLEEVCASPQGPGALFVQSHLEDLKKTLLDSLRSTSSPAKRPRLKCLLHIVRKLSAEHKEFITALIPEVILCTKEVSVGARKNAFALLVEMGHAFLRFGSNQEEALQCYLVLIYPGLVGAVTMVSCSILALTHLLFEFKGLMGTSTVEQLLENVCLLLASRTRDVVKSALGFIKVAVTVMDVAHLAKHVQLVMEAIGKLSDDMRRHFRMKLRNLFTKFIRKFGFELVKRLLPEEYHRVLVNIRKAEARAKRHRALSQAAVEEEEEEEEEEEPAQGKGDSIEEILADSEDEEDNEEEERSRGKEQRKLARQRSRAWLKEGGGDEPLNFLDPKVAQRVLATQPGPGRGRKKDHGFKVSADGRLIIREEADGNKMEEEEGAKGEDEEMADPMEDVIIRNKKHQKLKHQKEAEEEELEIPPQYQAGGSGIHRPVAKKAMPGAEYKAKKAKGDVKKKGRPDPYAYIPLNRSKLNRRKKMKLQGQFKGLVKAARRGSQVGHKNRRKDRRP

Target | log2 fold change (bafetinib) | log2 fold change [1] | log2 fold change (nilotinib) | log2 fold change [2] | log2 fold change (dasatinib) | log2 fold change [3] | log2 fold change [4] | log2 fold change [5] | log2 fold change (tipifarnib) | log2 fold change (mubritinib) | log2 fold change [6] | log2 fold change [7] | log2 fold change [8] | log2 fold change [9] | log2 fold change (entinostat) | log2 fold change (vorinostat) | log2 fold change (citarinostat) | log2 fold change (silmitasertib) | log2 fold change [10] | log2 fold change [11]
RTF2 (UniProt Q9BY42) | -0.074 | -0.001 | -0.045 | -0.125 | -0.012 | 0.039 | -0.071 | -0.039 | -0.065 | -0.047 | -0.134 | 0.012 | 0.124 | -0.081 | -0.023 | -0.062 | 0.133 | 0.133 | -0.189 | 0.028
RPA3 (UniProt P35244) | 0.023 | 0.086 | -0.034 | -0.047 | 0.016 | 0.022 | 0.105 | -0.002 | 0.014 | 0.024 | 0.044 | 0.086 | -0.021 | 0.371 (active) | 0.102 | -0.005 | 0.1 | -0.007 | -0.164 | -0.071
RFC3 (UniProt P40938) | -0.035 | 0.049 | -0.016 | -0.017 | -0.032 | -0.011 | 0.053 | -0.01 | -0.051 | 0.045 | -0.001 | -0.039 | -0.078 | -0.023 | -0.028 | 0.028 | 0.077 | -0.006 | -0.039 | -0.013
RIC8A isoform 3 (UniProt Q9NPQ8) | 0.042 | -0.062 | -0.041 | -0.043 | -0.108 | 0.088 | 0.03 | 0.014 | -0.1 | -0.095 | -0.035 | -0.154 | -0.126 | -0.088 | 0.192 | 0.058 | 0.12 | -0.005 | 0.084 | -0.096
SDHC (UniProt Q99643) | 0 | -0.127 | 0.007 | 0.068 | 0.028 | -0.056 | -0.011 | -0.024 | 0.211 | 0.02 | -0.12 | 0.097 | -0.079 | 0.041 | -0.178 | -0.042 | 0.033 | 0.032 | 0 | -0.062
RRAGC (UniProt Q9HB90) | -0.07 | -0.054 | -0.005 | 0.022 | 0.05 | -0.021 | 0.001 | 0.05 | -0.027 | 0.031 | -0.001 | -0.091 | -0.265 (active) | -0.069 | -0.004 | -0.015 | 0.041 | 0.014 | 0.011 | -0.027
RRAS2 isoform 4 (UniProt P62070) | -0.05 | -0.082 | 0.111 | -0.021 | 0.066 | 0.025 | 0.062 | -0.03 | 0.088 | -0.025 | -0.068 | 0.03 | 0.08 | 0.038 | -0.059 | -0.069 | 0.01 | 0.048 | -0.01 | 0.013
RRP12 (UniProt Q5JTH9) | 0.01 | -0.036 | -0.082 | 0.088 | -0.028 | 0.184 | -0.136 | -0.123 | -0.035 | -0.096 | 0.062 | 0.188 | 0.089 | 0.051 | 0.081 | 0.072 | -0.064 | 0.121 | 0.119 | 0.216
SKP1 (UniProt P63208) | -0.003 | 0.289 (active) | 0.024 | -0.011 | 0.007 | 0.012 | 0.047 | -0.017 | -0.06 | -0.001 | 0.015 | 0.011 | 0.034 | 0.047 | 0.037 | 0.16 | -0.003 | 0 | 0.008 | 0.01
RAB9A (UniProt P51151) | -0.073 | -0.021 | -0.01 | 0.012 | 0.002 | 0.002 | 0.104 | 0.001 | 0.001 | 0.002 | 0.014 | -0.026 | -0.229 (active) | -0.022 | 0 | 0.035 | 0.039 | -0.028 | -0.032 | -0.018
RB1 (UniProt P06400) | 0.006 | 0.01 | 0.015 | -0.378 (active) | 0.011 | -0.716 (active) | 0.082 | 0.011 | 0.004 | 0.046 | 0.11 | -0.133 | -0.072 | -0.01 | 0.015 | 0.05 | 0.039 | 0.039 | -0.241 (active) | -0.038
RPS15 (UniProt P62841) | 0.087 | -0.09 | 0.033 | 0.221 | 0.133 | -0.106 | -0.194 | -0.027 | 0.082 | -0.044 | 0.005 | -0.13 | 0.135 | 0 | -0.068 | 0 | -0.034 | 0.02 | 0.036 | -0.144
SAMSN1 isoform 3 (UniProt Q9NSI8) | -0.049 | 0.04 | -0.036 | -0.169 | -0.09 | 0.02 | 0.029 | 0.037 | -0.015 | 0.048 | -0.06 | -0.067 | -0.067 | -0.028 | 0.099 | 0.009 | 0.06 | 0.063 | -0.073 | -0.025
RSPRY1 (UniProt Q96DX4) | 0.052 | -0.05 | 0.012 | -0.037 | -0.036 | 0.01 | 0.007 | -0.049 | 0.093 | -0.039 | -0.054 | 0.051 | -0.104 | 0.061 | -0.016 | -0.02 | -0.075 | 0.028 | -0.072 | -0.008
RBM17 (UniProt Q96I25) | -0.056 | 0.042 | -0.095 | -0.249 | -0.108 | 0.011 | -0.067 | -0.028 | -0.042 | -0.148 | 0.021 | 0.037 | 0.003 | -0.07 | 0.08 | 0.092 | 0.056 | 0.036 | 0.027 | -0.127
RPL31 (UniProt P62899) | 0.342 | 0.024 | 0.001 | 0.179 | 0.14 | -0.041 | -0.231 | -0.082 | 0.151 | -0.095 | 0.042 | 0.099 | 0.26 | 0.075 | -0.079 | -0.012 | -0.09 | 0.048 | 0.104 | -0.12
